The full list was thinned out, with hits kept by preference.
PI5P4Ka inh – blocks human PI5P4K alpha kinase activity. P48426. PI5P4Kalpha enzyme, ADP-Glo luminescence, 60 min; hits give low values. max response, %. 330,000 tested, 1.2% active; active = max response of -50% or lower; inconclusive = between -30% and -50%; inactive = -30% or higher; note: value at the top dose of about 77 µM; % is set by controls: 0 for no effect and ±100 for the full control effect
Target sequence (P48426 whole entry, looked up): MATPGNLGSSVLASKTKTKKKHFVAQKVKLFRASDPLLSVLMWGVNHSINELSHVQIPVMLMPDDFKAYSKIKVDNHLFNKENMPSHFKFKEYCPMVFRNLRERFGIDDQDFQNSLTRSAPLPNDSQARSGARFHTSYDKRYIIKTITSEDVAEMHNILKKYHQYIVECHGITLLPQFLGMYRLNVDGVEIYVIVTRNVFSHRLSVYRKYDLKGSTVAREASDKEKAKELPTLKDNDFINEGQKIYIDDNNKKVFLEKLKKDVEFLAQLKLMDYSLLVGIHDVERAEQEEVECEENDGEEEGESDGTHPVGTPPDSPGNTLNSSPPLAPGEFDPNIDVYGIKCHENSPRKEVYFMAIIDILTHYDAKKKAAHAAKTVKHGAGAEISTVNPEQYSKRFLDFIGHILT
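ADP-Glo luminescence end-point after a 60 min room-temperature kinase reaction. PI5P4Kalpha and substrate in HEPES pH 7.4 buffer with EGTA, 0.1% CHAPS and 5% DMSO; ATP at 5 microM final.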
Tb PGK inh – T. brucei PGK inhibition. P07378. PGK/GAPDH coupled, Kinase-Glo luminescence, 60 min. Potency, µM (series often up to 57.5 µM), without a hit: at the top dose activity change, negative = inhibition, hits mostly inhibitors. 380,000 tested, 0.043% active. AID 602233; note: potency is the fitted concentration of half-maximal effect; % is set by controls: 0 for no effect and ±100 for the full control effect; nearly all actives have a fitted effect of over 60% in size
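Recombinant glycosomal PGK reaction used 1,3-bisphosphoglycerate generated in-well by GAPDH (100nM final) in 100mM TEA pH 7.6, 5mM MgCl2, 0.01% Tween-20. After 60 minutes at room temperature, ATP was read by Kinase-Glo Plus luminescence end-point.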
PI4K2A block – inhibitors of human PI4K2A. 420,000 tested, 0.13% active. activity change, negative = inhibition, % at 76.9 µM. purified PI4K2A, ADP-Glo luminescence, 1 h; hits give low values. AID 1346378. Q9BTU6; in the data active = activity change below about -50%; inconclusive = mostly about -30% to -49%;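 note: -100% = wells without enzyme as full effect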
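PI4K2A activity was measured by ADP-Glo luminescence: enzyme (4 ug/mL stock) and phosphatidylinositol (1.2 mM stock) in Tris pH 7.5/MgCl2/EGTA/Triton X-100 buffer were reacted with ATP (300 microM stock) for one hour at ambient temperature.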
Pin1 inhibitor – inhibitors of human Pin1; AID 504891; 390,000 tested, 0.009% active; Potency, µM (doses to about 115 µM), for inactives: at the highest dose activity, negative = inhibition, hits mostly inhibitors; Pin1 FP peptide displacement, HiFluor488, 10 min; Q13526; active = well fitted inhibition curve with a large enough effect in the polarisation, with a control signal flat, not every such curve was filed as active; inconclusive = small, poorly fitted or top-dose-only effect, or effect the other way, or a change in a side signal; inactive = no such curve, though single readings can be large or run the other way; the % refers to the polarisation; note: potency is the fitted concentration of half-maximal effect; % is set by controls: 0 for no effect and ±100 for the full control effect
Target sequence (Q13526 whole entry, looked up): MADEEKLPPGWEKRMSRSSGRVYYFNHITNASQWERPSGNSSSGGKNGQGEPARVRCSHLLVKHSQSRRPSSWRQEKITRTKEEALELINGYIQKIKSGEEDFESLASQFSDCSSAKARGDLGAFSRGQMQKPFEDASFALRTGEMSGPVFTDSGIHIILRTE
Tb PFK inh-1 – T. brucei PFK enzyme inhibition | O15648 | T. brucei PFK, ADP-Glo luminescence | 330,000 tested, 0.17% active | Potency, µM (highest dose often 57.5 µM), for the others: at the highest dose activity, negative = inhibition, most hits filed as inhibitors;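 note: potency is the fitted concentration of half-maximal effect; 0% = uninhibited 1x PFK enzyme wells and -100% = no-enzyme wells; nearly all actives have a fitted effect of over 60% in size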
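Luminescent ADP detection (ADP-Glo, two-step: ATP depletion then ADP-to-ATP conversion for luciferase) reported PFK activity after 45 min room-temperature reaction of 1.25 nM enzyme with 0.5 mM F6P and 0.1 mM ATP at pH 8.0.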
TbPFK ATP – Tb phosphofructokinase inhibition, orthogonal luminescence; shares compounds with Tb PFK inh-1; Tb PFK enzyme, ATP depletion, Kinase-Glo Plus luminescence; Potency, µM (titrated, usually from 57.5 µM), for inactives: at the highest dose inhibition; 1,100 tested, 47% active; AID 504636; calls by dose curve; note: potency is the fitted concentration of half-maximal effect; nearly all actives have a fitted effect of over 60% in size
Tb PFK inh-2 – T. brucei PFK enzyme inhibition, hit validation; shares compounds with Tb PFK inh-1; purified T. brucei PFK, ADP-Glo luminescence, 45 min; Potency, µM (highest dose often 57.5 µM), inactives show at the highest dose activity change, negative = inhibition, usual class: inhibitors; 1,100 tested, 41% active; AID 504637;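 note: potency is the fitted concentration of half-maximal effect; plate controls were full PFK enzyme control for no effect and no enzyme control for full effect; nearly all actives have a fitted effect of over 60% in size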
Active calls of the source: *; i = inactive; ? = inconclusive; / = not tested or not shown. Unless noted, calls come from the whole dose curve; as a rule, active = well fitted curve in the direction sought with a large enough effect; inconclusive = small, poorly fitted or top-dose-only effect, or another doubt; inactive = no such curve, though single readings can be large; an effect the other way counts as inactive or inconclusive.

SMILES	PI5P4Ka inh	Tb PGK inh	PI4K2A block	Pin1 inhibitor	Tb PFK inh-1	TbPFK ATP	Tb PFK inh-2
c1ccc(OCCN2C3=NCCN3c3ccccc32)cc1	0	-3%	3	0%	21µM*	24µM*	?
CCOC(=O)c1cccc(C2=C(CNC(=O)c3cccnc3)[C@H]3CC[C@@H](C2)N3Cc2ccccc2)c1	5	7%	-4	/	/	/	/
CC(NC(=O)C1CCN(C(=O)c2cccs2)CC1)c1ccc(S(N)(=O)=O)cc1 (configuration not stated)	0	-6%	5	-2%	?	-32%	?
COc1ccc(/C=C2\C(=O)NC(=O)N(Cc3ccccc3)C2=O)c(OC)c1OC	-29	-3%	-14	9%	-6%	/	/
C=CCN1C(=O)/C(=C/c2ccc(N3CCOCC3)o2)C(=O)NC1=S	-8	-3%	-1	?	0%	/	/
O=C(Nc1cccc(OC(=O)N2CCOCC2)c1)N1CCOCC1	-1	2%	-5	1%	-3%	/	/
CC(C)c1ccc(N=Nc2c(O)[nH]c(=O)[nH]c2=O)cc1	-21	-1%	-5	52%	1%	/	/
COC(=O)N1CCN(c2ccc(Cl)c(Cl)c2)CC1	/	-1%	-3	2%	30µM*	24µM*	30µM*
CCNc1nc(NCC)n2c(SCC(=O)Nc3ccc(OC(F)F)cc3)nnc2n1	-25	-24%	-2	-5%	7.6µM*	5.4µM*	8.5µM*
O=C1/C(=C/c2ccco2)SC(=S)N1c1cccnc1	-105*	?	-26	/	?	4.3µM*	7.6µM*
Cc1cc(NS(=O)(=O)c2ccc(NC(=O)COc3ccc(Cl)cc3Cl)cc2)no1	3	-2%	0	2%	2.7µM*	1.5µM*	1.7µM*
N=c1c[n+](C2CCCCC2)[n-]o1	8	6%	-2	0%	5%	/	/
Cc1[nH]c2c(Cl)cccc2c1CCN	1	-4%	-4	0%	19µM*	11µM*	11µM*
O=C(COC(=O)Cc1c(Cl)cccc1Cl)Nc1ccc2[nH]c(=O)[nH]c2c1	-20	9%	-3	13%	?	?	?
CC(C)N(Cc1ccco1)/N=C/c1c(O)n(Cc2ccccc2)c(=O)[nH]c1=O	-3	-9%	1	0%	0%	/	/
Cc1nn(Cc2ccccc2Cl)c(Cl)c1C(=O)O	-1	-8%	-3	-9%	3%	/	/
CN1CCN(c2ncc(C=O)s2)CC1	1	-7%	3	-6%	-2%	/	/
O=C1/C(=C/c2ccc(O)c(O)c2)Oc2cc(O)ccc21	-64*	-13%	0	?	?	-29%	?
Cc1ccccc1CN1CCN(Cc2ccccc2)CC1	-2	5%	0	0%	-5%	/	/
Cc1ccc(CC(=O)N2CCN(C)CC2)cc1	9	5%	1	-1%	2%	/	/
O=C(OCc1cccc([N+](=O)[O-])c1)c1ccc[nH]c1=O	-4	0%	7	2%	7.6µM*	8.5µM*	6.7µM*
O=C(COc1ccc(Cl)cc1Cl)N/N=C/c1ccc[nH]1	-1	-5%	1	0%	?	6.7µM*	15µM*
CN1C(=O)C(=Cc2ccc(OCC(=O)Nc3ccccc3)cc2)C(=O)N(C)C1=O	-3	0%	-25	-1%	-24%	/	/
O=C(Nc1ncc(Cc2cccc(Cl)c2)s1)C1CCCO1 (configuration not stated)	-5	6%	-6	-4%	?	17µM*	?
CCOC(=O)C1C(=O)NC2(C)CC1c1cc(OC)ccc1O2 (configuration not stated)	/	-4%	-2	-6%	1%	/	/
SMILES	PI5P4Ka inh	Tb PGK inh	PI4K2A block	Pin1 inhibitor	Tb PFK inh-1	TbPFK ATP	Tb PFK inh-2
O=C(Cc1ccc(Br)cc1)N/N=C/c1cccnc1	8	-3%	-2	-3%	17µM*	13µM*	?
COP(=O)(OC)c1nc(-c2ccc([N+](=O)[O-])cc2)oc1N1CCCCC1	-1	-2%	-3	29%	1%	/	/
CC(Oc1ccc(Br)cc1)C(=O)N(Cc1nc(-c2ccccc2)no1)C(C)C (configuration not stated)	/	i	-1	?	/	/	/
O=C(CCS(=O)(=O)c1ccc(Br)cc1)NCc1ccco1	0	13µM*	-9	-3%	17µM*	2.7µM*	5.4µM*
C=C(C)C(=O)Nc1cccc(C2=NOC3(C2)C[C@@H](C(N)=O)N(C(=O)c2ccc(OC)cc2)C3)c1 (some centres not stated)	?	2µM*	?	32µM*	1.9µM*	0.17µM*	0.24µM*
O=S(=O)(Nc1cc(S(=O)(=O)N2CCOCC2)ccc1O)c1ccc2c(c1)OCCCO2	?	-4%	-4	-4%	?	12µM*	15µM*
Cc1ccc(-n2c(/C=C/c3ccc4c(c3)OCO4)nc3ccccc3c2=O)cc1	/	/	/	/	3%	/	/
Cc1ccc(-n2c(/C=C\c3ccc(F)cc3)nc3ccccc3c2=O)cc1Cl	/	10%	-4	-17%	/	/	/
O=C1CN=C(c2ccccc2Cl)c2cc(Cl)ccc2N1Cc1cccc(Cl)c1	/	5%	0	?	/	/	/
CCOc1ccc(N)cc1	-2	1%	-5	6%	/	/	/
Cc1cccc(C)c1-n1nnnc1C(CCc1ccccc1)N1CCC(n2c(=O)[nH]c3ccccc32)CC1 (configuration not stated)	1	/	3	/	/	/	/
COc1ccc(CCN)cc1O	0	-6%	4	5%	/	/	/
CN(C)[C@@H]1C(=O)C(C(N)=O)=C(O)[C@@]2(O)C(=O)C3=C(O)c4c(O)cccc4[C@@](C)(O)C3C[C@@H]12 (some centres not stated)	-11	-4%	-7	8%	-3%	/	/
O=C(COC(=O)Cc1ccc(Cl)cc1)NCc1ccco1	-8	-24%	0	-11%	?	8.5µM*	6.7µM*
O=[N+]([O-])c1ccc(N2CCN(C(=S)c3cccc([N+](=O)[O-])c3)CC2)cc1	?	2%	-3	5%	19µM*	9.5µM*	24µM*
COc1ccc(C)cc1NC(=O)N1CCC2(CC1)OCCO2	5	0%	1	0%	-2%	/	/
CC(N)Cc1c[nH]c2ccc(Cl)cc12 (configuration not stated)	/	-1%	1	-2%	/	/	/

Screening results deposited in PubChem BioAssay by National Center for Advancing Translational Sciences (NCATS).
